Measured values as given in article PMC4336329 (PLoS ONE, 2015).
Screen size: about 310,000 compounds; about 14,000 (4.5%) showed an effect of 50% or more. Effects have a minus sign here. The sample holds strong results, similar compounds and a random draw of the others, so the mix is not that of the screen.

Target: human ether-à-go-go-related gene (hERG) potassium channel (human, UniProt Q12809)
Assay: primary screen, population patch clamp on CHO cells stably expressing hERG; higher = less effect of the substance
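Also: peak tail current of the secondary pulse compared with the same well before compound.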

Sequence of human ether-à-go-go-related gene (hERG) potassium channel (Q12809 whole entry, looked up): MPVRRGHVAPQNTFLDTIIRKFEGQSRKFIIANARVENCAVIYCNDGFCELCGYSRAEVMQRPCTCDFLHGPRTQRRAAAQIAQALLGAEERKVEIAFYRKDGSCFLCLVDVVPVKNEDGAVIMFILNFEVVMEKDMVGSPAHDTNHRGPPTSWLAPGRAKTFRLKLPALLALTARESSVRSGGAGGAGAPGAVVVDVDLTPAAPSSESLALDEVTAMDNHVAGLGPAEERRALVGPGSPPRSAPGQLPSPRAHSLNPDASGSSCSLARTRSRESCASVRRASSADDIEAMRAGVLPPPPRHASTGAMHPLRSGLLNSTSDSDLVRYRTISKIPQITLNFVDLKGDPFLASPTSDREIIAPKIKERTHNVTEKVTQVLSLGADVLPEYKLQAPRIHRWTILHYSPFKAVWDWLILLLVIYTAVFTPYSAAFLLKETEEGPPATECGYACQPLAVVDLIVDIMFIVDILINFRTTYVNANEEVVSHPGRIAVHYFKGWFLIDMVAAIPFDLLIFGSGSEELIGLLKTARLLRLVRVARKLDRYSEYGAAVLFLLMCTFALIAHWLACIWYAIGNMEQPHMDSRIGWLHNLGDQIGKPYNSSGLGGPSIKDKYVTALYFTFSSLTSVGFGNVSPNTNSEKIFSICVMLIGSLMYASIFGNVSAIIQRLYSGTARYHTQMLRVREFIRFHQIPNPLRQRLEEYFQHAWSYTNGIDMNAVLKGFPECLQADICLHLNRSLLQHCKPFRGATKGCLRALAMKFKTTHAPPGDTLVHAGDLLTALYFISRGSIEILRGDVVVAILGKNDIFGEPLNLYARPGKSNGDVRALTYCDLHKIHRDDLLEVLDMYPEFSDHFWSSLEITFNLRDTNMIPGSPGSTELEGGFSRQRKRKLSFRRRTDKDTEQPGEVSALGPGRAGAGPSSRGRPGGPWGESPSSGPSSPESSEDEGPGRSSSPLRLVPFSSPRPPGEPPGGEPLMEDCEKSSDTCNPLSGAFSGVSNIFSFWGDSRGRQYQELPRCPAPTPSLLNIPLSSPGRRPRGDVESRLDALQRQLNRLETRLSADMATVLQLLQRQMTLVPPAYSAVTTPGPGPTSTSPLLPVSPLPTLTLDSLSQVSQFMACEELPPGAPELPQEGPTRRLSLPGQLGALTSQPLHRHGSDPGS

Compound | hERG current change (%, negative = inhibition) at 10uM [%]
CCCCN(CCCC)CCCN1CC(=O)N2[C@@H](Cc3c([nH]c4ccccc34)C2(C)C)C1=O | -73.2
Nc1ccc(C(=O)N2CCN(S(=O)(=O)c3ccc(Br)cc3)CC2)cc1[N+](=O)[O-] | -26.9
O=C(CCc1nc2ccccc2c(=O)[nH]1)N1CCN(c2ccc(F)cc2)CC1 | -68
CC(=O)Nc1ccc(NC(=O)COc2ccc3c(c2)CCC3)cc1 | 24.5
Fc1ccc(C[n+]2c(-c3ccccc3)cc(-c3ccccc3)cc2-c2ccccc2)cc1.[O-][Cl+3]([O-])([O-])[O-] | -71.5
CCN(CC)C(=O)Cn1cc(S(=O)(=O)CC(=O)NCc2ccccc2)c2ccccc21 | -11.6
CCOC(=O)c1c(NC(=O)c2ccc(Br)o2)sc2c1CCCC2 | -9.78
O=C1c2ccccc2-c2onc3c(N4CCN(CCO)CC4)cc(N4CCN(C(=O)c5ccco5)CC4)c1c23 | -22.1
COC(=O)c1cccc(NC(=O)CCNC(=O)c2ccco2)c1 | 18.8
O=C(CSc1nnc(-c2ccncc2)o1)N1CCCC1 | -19.1
COC(=O)C1=C(c2ccc3ccccc3c2)C[C@@H]2CC[C@H]1N2C(=O)NCCCOC(C)C | -7.68
COc1ccccc1N1CCN(Cc2ccccc2F)CC1 | -17.6
C=CCn1c(-c2cccs2)nc2ccccc21 | 3.12
CN1CCN(CC(=O)Nc2ccc([N+](=O)[O-])cc2Br)CC1 | -70.9
S=c1[nH]c2cnccc2n1Cc1ccccc1 | 12.4
O=C(COC(=O)c1ccc(Cl)c(S(=O)(=O)N2CCOCC2)c1)NCc1ccco1 | -17
COc1ccc(CCNc2nc(N3CCOCC3)nc(N3CCOCC3)n2)cc1OC | 3.45
O=C(CSc1nncn1-c1ccccc1)Nc1c(F)cccc1F | 3.19
COc1cc(NC(=O)C/C(C)=N/NC(=O)C2CCCCC2)c(OC)cc1Cl | 9.28
O=C(c1ccc2c(c1)OCCO2)N1CCN(c2ccc([N+](=O)[O-])cc2)CC1 | -47.1
CCN(CC(=O)Nc1c(F)cccc1F)C(=O)Cc1c(C)nc2ccccc2c1C | -55.1
COc1ccc(-n2c(Cc3cccn3C)nnc2SCC(=O)Nc2nccs2)cc1 | -9.82
Cc1cc(C)c(NC(=O)CN(C)CC(=O)N(C)CC(=O)Nc2c(Cl)cccc2Cl)c(C)c1 | 9.65
O=C(NCCN1CCOCC1)c1cccc(S(=O)(=O)N2CCCCCC2)c1 | 7.38

Compound | hERG current change (%, negative = inhibition) at 10uM [%]
CCOC(=O)c1sc(Nc2ccc(Br)cc2)nc1C | 13.7
CCc1nnc(NC(=O)C2(C)COC(c3ccc(OC)cc3)OC2)s1 (centres unmarked) | 10.1
Cc1ccccc1C(OCC(O)CN1CCN(CCO)CC1)c1ccccc1.O=C(O)C(=O)O (centres unmarked) | -12.1
O=c1c2[nH]c3cccc(Cl)c3c2ncn1CC1CCCO1 (centres unmarked) | -9.51
O=C(NCCCn1ccnc1)/C(=C/c1ccccc1)NC(=O)c1ccccc1 | -70.3
Cc1ccc(NC(=O)CCN2C(=O)C3CCCCC3C2=O)c(O)c1 (centres unmarked) | 11.9
COc1ccc(NC(=O)NNC(=O)COc2ccc3cc(Br)ccc3c2)c(OC)c1 | 19.2
COc1ccc(-c2ccnc3nc(-n4cccc4)nn23)cc1 | -14.7
O=C(Cn1c(=O)n(-c2cccc(Cl)c2)c(=O)n1CC(=O)N1CCCCC1)N1CCCCC1 | 4.64
CCOC(=O)c1sc2nc(CSc3ccccc3)nc(NCCN(C)C)c2c1C | -17.4
CCCn1nnnc1NC(=O)COc1ccc(CC)cc1 | -3.02
CCN(CC(=O)Nc1ccccc1C(F)(F)F)C(=O)CCOc1ccc(C)cc1 | -13.1
COc1ccccc1CNC(=O)c1cnccn1 | 0.0654
CC1=CCC2C(=O)N(c3ccc(C)cc3)C(=O)C2C1 (centres unmarked) | -4.42
CC(=O)N1c2ccc(S(=O)(=O)NCCC(=O)Nc3ccc(OC(F)(F)F)cc3)cc2CC1C (centres unmarked) | -13.6
COc1ccc(C2N(C(=O)CN3CCCC3)CCCN2S(=O)(=O)c2ccccc2)cc1 (centres unmarked) | -15.8
Cc1ccccc1C(=O)Nc1ccc(C(=O)N/N=C/c2ccc(O)c(Br)c2)cc1 | -2.99
COc1ccc(OCCCN2CCCCCC2)cc1.O=C(O)C(=O)O | -19.3
COc1ccc(C(=O)Nc2sc3c(c2C(=O)O)CC(C)(C)OC3)cc1 | -2.18
CCOC(=O)C1(CCCc2ccccc2)CCN(C2CCC2)CC1 | -74.8
CC1CCN(C(=O)CSc2nc3ccccc3c(=O)n2Cc2ccc3c(c2)OCO3)CC1 | -13.6
O=C(NCCCn1ccnc1)c1cn(-c2ccccc2)nc1-c1ccc(F)cc1 | -64
O=C(Cc1ccccc1)N1CCN(C2CCCCCC2)CC1.O=C(O)C(=O)O | -19.2
